Our source for the growth inhibition, inhibition and outcome values is PubChem BioAssay.

A number with no mark means an inactive call. For some of these results: Measured potencies and affinities stand elsewhere. Calls of active or inactive are those of the source. Unless noted, the rule behind the calls is not given here.

Assay [1] can be described thus: antimalarial activity against Dd2 strain (AID 2302;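 active = growth inhibition above 50% at the single 2 µM test dose, taken to imply half-maximal potency below 2 µM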;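 note: 0% = DMSO untreated growth and 100% = chloroquine plus artemisinin killed control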). As to conditions: P. falciparum Dd2 in RBCs, LDH growth readout, 72 h; at 2 µM; active compounds read high.
Assay [2] in a line: HepG2 cytotoxicity, primary screen, cytotoxicity control for P. falciparum antimalarial project, cell-based, ATP luminescence (AID 2303;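 active = inhibition above 50%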;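 note: 0% = DMSO wells and 100% = digitonin-killed cells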). The note with it: HepG2 viability, 24-48 h, at 10 µM, active compounds read high.
The target in assay [3] is L-lactate dehydrogenase (Plasmodium falciparum (isolate CDC / Honduras)) (UniProt Q27743). As to the kind of experiment: PfLDH activity inhibition – cell lysate, 3D7 strain, counter-screen for P. falciparum growth inhibition project (AID 2304).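 Note: 0% = vehicle and 100% = reference inhibitor.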 As to conditions: P. falciparum 3D7 crude extract, LDH APAD/NBT absorbance; at 2 µM; active compounds read high.
The nature of assay [4]: inhibition of 3D7 malaria parasite growth – strain 3D7 (AID 2306).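 Note: 0% = DMSO wells and 100% = chloroquine plus artemisinin control wells.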 The note with it: P. falciparum 3D7 erythrocytic growth, LDH absorbance, 72 h; at 2 µM; active compounds read high.
For assay [5], the target named is Calcium-dependent protein kinase 1 (Plasmodium falciparum (isolate 3D7)) (UniProt P62344). As to the kind of experiment: PfCDPK1 kinase inhibitors, biochemical, TCAMS library (AID 1159585; cut-off not given, nearly all actives have IC50 up to about 0.98 µM;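 note: inhibitors leave more ATP so luminescence rises with inhibition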). The note with it: recombinant PfCDPK1, Kinase-Glo ATP depletion luminescence.
Assay [6] deals with Plasmodium falciparum protein kinase 6 (PK6, PF3D7_1337100) (UniProt Q8IDW1). As to the kind of experiment: PfPK6 kinase inhibitors, biochemical, TCAMS library (AID 1159586). The note with it: recombinant PfPK6, Kinase-Glo ATP depletion luminescence.
For assay [7], the target named is Protein kinase 7 (PK7), Plasmodium falciparum 3D7 (PF3D7_0213400) (UniProt Q7YTF7). Kind of assay: inhibition of Plasmodium PK7 catalytic activity – biochemical, TCAMS antimalarial set, Kinase-Glo luminescence (AID 1159587). As to conditions: recombinant PfPK7, Kinase-Glo ATP depletion luminescence.
For assay [8], the target named is Calcium-dependent protein kinase 4 (Plasmodium falciparum (isolate 3D7)) (UniProt Q8IBS5). Kind of assay: PfCDPK4 kinase inhibitors, biochemical, TCAMS library (AID 1159588; cut-off not given, nearly all actives have IC50 up to about 0.91 µM). The note with it: recombinant PfCDPK4, Kinase-Glo ATP depletion luminescence.
Sequence of Calcium-dependent protein kinase 4 (Plasmodium falciparum (isolate 3D7)) (Q8IBS5 whole entry, looked up): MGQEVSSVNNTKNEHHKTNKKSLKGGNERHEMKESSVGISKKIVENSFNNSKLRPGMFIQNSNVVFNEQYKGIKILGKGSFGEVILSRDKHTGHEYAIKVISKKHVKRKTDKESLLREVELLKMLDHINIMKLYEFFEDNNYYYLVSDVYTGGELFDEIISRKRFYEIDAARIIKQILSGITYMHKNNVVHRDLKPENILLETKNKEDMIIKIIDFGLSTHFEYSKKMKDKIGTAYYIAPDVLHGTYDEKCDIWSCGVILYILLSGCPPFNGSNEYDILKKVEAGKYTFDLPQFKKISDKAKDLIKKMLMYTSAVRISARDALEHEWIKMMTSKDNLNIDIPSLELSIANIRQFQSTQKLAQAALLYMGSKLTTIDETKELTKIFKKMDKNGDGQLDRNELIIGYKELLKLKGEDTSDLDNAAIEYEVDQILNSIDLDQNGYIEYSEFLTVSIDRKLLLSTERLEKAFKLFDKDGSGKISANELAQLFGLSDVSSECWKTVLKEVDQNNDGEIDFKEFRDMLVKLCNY

Sequence of Protein kinase 7 (PK7), Plasmodium falciparum 3D7 (PF3D7_0213400) (Q7YTF7 1-343): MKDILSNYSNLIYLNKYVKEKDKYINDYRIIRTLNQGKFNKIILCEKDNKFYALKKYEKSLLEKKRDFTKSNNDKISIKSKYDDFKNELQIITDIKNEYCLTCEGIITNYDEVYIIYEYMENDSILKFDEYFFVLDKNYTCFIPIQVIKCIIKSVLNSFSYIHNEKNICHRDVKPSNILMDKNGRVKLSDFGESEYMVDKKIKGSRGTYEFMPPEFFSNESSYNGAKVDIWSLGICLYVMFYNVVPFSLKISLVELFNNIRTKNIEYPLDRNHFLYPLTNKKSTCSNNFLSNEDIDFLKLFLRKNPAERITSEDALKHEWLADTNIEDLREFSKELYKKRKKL
Sequence of L-lactate dehydrogenase (Plasmodium falciparum (isolate CDC / Honduras)) (Q27743 whole entry, looked up): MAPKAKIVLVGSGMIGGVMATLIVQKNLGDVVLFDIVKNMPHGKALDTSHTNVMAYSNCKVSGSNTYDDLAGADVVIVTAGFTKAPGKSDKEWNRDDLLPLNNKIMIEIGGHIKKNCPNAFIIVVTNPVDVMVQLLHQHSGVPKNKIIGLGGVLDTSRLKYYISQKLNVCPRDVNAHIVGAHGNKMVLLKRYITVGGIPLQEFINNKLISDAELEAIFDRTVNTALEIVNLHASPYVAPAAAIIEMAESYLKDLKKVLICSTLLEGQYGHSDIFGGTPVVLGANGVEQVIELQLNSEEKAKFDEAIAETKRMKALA
Sequence of Plasmodium falciparum protein kinase 6 (PK6, PF3D7_1337100) (Q8IDW1 1-305): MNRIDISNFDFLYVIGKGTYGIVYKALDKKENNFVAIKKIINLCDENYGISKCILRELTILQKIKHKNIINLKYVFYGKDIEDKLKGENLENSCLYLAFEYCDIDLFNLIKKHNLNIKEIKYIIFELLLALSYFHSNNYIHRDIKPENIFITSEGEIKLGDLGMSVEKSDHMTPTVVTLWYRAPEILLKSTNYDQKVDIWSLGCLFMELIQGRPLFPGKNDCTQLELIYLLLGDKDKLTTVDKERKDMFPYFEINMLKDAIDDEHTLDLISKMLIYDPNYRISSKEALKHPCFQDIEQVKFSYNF
Sequence of Calcium-dependent protein kinase 1 (Plasmodium falciparum (isolate 3D7)) (P62344 whole entry, looked up): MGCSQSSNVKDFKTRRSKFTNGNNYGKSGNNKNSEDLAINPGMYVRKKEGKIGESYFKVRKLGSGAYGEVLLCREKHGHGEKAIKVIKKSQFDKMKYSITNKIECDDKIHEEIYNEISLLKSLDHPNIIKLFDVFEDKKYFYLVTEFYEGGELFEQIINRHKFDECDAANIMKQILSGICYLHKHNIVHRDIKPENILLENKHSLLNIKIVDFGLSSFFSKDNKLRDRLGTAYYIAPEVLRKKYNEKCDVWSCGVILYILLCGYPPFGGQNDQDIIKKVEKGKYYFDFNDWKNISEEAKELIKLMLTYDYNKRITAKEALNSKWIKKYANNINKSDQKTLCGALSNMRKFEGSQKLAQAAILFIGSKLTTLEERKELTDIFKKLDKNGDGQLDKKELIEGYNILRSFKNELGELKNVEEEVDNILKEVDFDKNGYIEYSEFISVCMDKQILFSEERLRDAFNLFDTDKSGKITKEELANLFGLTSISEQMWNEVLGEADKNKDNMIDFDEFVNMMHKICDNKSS

As to `CCCCc1cc(NCc2ccncc2)nc(Nc2ccccc2)n1`, the growth inhibition in assay [1] is 4%; in assay [4] it was 96% (active). The inhibition in assay [2] is -5%; in assay [3] it was -3%. Besides, the outcome in assay [5], in assay [6], in assay [7] and in assay [8] was inactive.

Regarding `Cc1cccc(NC(c2cccs2)c2c(NC(=O)c3ccccc3)sc(C)c2C)n1` (stereo not given), the growth inhibition was 80% (active) in assay [1] and 88% (active) in assay [4]. In addition, the results for the inhibition in assay [2] and in assay [3] were -8% and 1%, respectively. Also, the outcome in assay [5], in assay [6], in assay [7] and in assay [8] was inactive.

As to `Cc1sc(NC(=O)Cc2cccc(C(F)(F)F)c2)nc1-c1cccc(Cl)c1`, the results for the growth inhibition in assay [1] and in assay [4] were 95% (active) and 101% (active), respectively. The inhibition in assay [2] was 15%; in assay [3], -3%. For the same compound, the outcome in assay [5], in assay [6], in assay [7] and in assay [8] was inactive.

For the compound `Cc1cccc2[nH]c(-c3ccc(-c4ccc(NC(=O)CN5CCN(C)CC5)cc4)cc3)nc12`, the growth inhibition in assay [1] is 83% (active); in assay [4], 100% (active). The inhibition in assay [2] was 29%; in assay [3], 1%. The result in assay [5], in assay [6], in assay [7] and in assay [8] was inactive.

As for `COc1ccc2nccc(NC(=O)N3CCC(NCc4cc5c(F)ccc(F)c5[nH]4)CC3)c2n1`, the growth inhibition is 40% in assay [1] and 99% (active) in assay [4]. In addition, the figures for the inhibition in assay [2] and in assay [3] were 6% and -2%, respectively. Also, the outcome in assay [5], in assay [6], in assay [7] and in assay [8] was inactive.

In the case of `Cc1ccc2nc(N(CCCn3ccnc3)C(=O)C=Cc3cccs3)sc2c1`, the growth inhibition in assay [1] was 57% (active); in assay [4] it was 100% (active). The figures for the inhibition in assay [2] and in assay [3] were 22% and 0%, respectively. In addition, the result in assay [5], in assay [6], in assay [7] and in assay [8] was inactive.

Regarding `NC1=NC2(CCCC2)C(c2ccc(Cl)c(Cl)c2)C(N)=N1` (stereo not given), the growth inhibition in assay [1] is 3%; in assay [4] it was 92% (active). In addition, the values for the inhibition in assay [2] and in assay [3] were 7% and -1%, respectively. Further, the outcome in assay [5], in assay [6], in assay [7] and in assay [8] was inactive.

Regarding `CC(CN(C)C)C(=O)Nc1cccc(-c2ccc(-c3nc4ccccc4[nH]3)cc2)c1` (stereo not given), the figures for the growth inhibition in assay [1] and in assay [4] were 25% and 98% (active), respectively. The inhibition in assay [2] is 1%; in assay [3] it was -8%. Also, the outcome in assay [5], in assay [6], in assay [7] and in assay [8] was inactive.

`Cc1ccc(CN2CCN(c3cc4c(cc3Cl)CCN4C(=O)Cc3ccc(Cl)c(NC(=O)Nc4cccc(C#N)c4)c3)CC2)cc1`: the growth inhibition in assay [1] is 29%; in assay [4], 92% (active). The inhibition in assay [2] is 3%; in assay [3], 1%. The outcome in assay [5], in assay [6], in assay [7] and in assay [8] was inactive.

Turning to `Cc1ccc(Cn2ncc(N3CCCNCC3)c(Cl)c2=O)cc1NC(=O)Nc1ccc(-c2ccccc2)cc1`, the figures for the growth inhibition in assay [1] and in assay [4] were 38% and 101% (active), respectively. Further, the figures for the inhibition in assay [2] and in assay [3] were 55% (active) and 1%, respectively. In addition, the result in assay [5], in assay [6], in assay [7] and in assay [8] was inactive.

With `CCCCCN1CCCCC(NS(=O)(=O)c2ccc(C(=O)Nc3ccc(C(F)(F)F)cc3)cc2)C1` (stereo not given), the growth inhibition is -4% in assay [1] and 89% (active) in assay [4]. Besides, the inhibition in assay [2] was 34%; in assay [3], -2%. Also, the outcome in assay [5], in assay [6], in assay [7] and in assay [8] was inactive.

`Cc1cc(=O)c(-c2ccc(Oc3cccc(Cl)c3)cc2)c(C)[nH]1`: the growth inhibition was 89% (active) in assay [1] and 95% (active) in assay [4]. For the same compound, the inhibition in assay [2] was 23%; in assay [3], 0%. Also, the result in assay [5], in assay [6], in assay [7] and in assay [8] was inactive.

With `Cc1cc(-c2cccc(CNC3CCCC3)c2)ccc1S(=O)(=O)NCCN1CCCC1`, the growth inhibition in assay [1] was 7%; in assay [4], 81% (active). Also, the inhibition was 38% in assay [2] and 2% in assay [3]. Moreover, the result in assay [5], in assay [6], in assay [7] and in assay [8] was inactive.

In the case of `Cc1cccc2[nH]c(-c3ccc(-c4cccc(CNCCCN5CCCC5=O)c4)s3)nc12`, the growth inhibition in assay [1] is 26%; in assay [4], 101% (active). Further, the inhibition is 14% in assay [2] and -9% in assay [3]. The result in assay [5], in assay [6], in assay [7] and in assay [8] was inactive.

On to `COc1cccc(-c2cc(C(=O)NC3CCC(N4CCC(c5ccccc5C)CC4)CC3)[nH]n2)c1` (stereo not given), for which the growth inhibition was 58% (active) in assay [1] and 99% (active) in assay [4]. In addition, the inhibition is 60% (active) in assay [2] and -2% in assay [3]. For the same compound, the result in assay [5], in assay [6], in assay [7] and in assay [8] was inactive.

On to `O=C(/C=C/c1ccc(Cl)c(Cl)c1)NC1CCC(CN2CCC(Cc3cc4ccccc4[nH]3)CC2)CC1` (stereo not given), for which the growth inhibition in assay [1] was 74% (active); in assay [4] it was 100% (active). For the same compound, the figures for the inhibition in assay [2] and in assay [3] were 99% (active) and -8%, respectively. In addition, the outcome in assay [5], in assay [6], in assay [7] and in assay [8] was inactive.

On to `O=C(Cn1c(CCc2cccc(F)c2F)nc(=O)c2ccccc21)N(CCCN1CCCC1)Cc1ccc(-c2ccc(C(F)(F)F)cc2)cc1`, for which the results for the growth inhibition in assay [1] and in assay [4] were 80% (active) and 101% (active), respectively. Moreover, the results for the inhibition in assay [2] and in assay [3] were 54% (active) and 4%, respectively. In addition, the result in assay [5], in assay [6], in assay [7] and in assay [8] was inactive.

Consider `Cc1[nH]c(C)c(C(F)(F)F)c(=O)c1-c1ccc(Oc2ccc(OC(F)(F)F)cc2)cc1`, for which the growth inhibition is 96% (active) in assay [1] and 97% (active) in assay [4]. Besides, the inhibition was 0% in assay [2] and -6% in assay [3]. The outcome in assay [5], in assay [6], in assay [7] and in assay [8] was inactive.

On to `O=C(Nc1ccc(C(=O)N2CCN(CCN3CCN(c4cccc(C(F)(F)F)c4)CC3)CC2)cc1)c1cc(Cl)cc(Cl)c1`, for which the growth inhibition in assay [1] is 19%; in assay [4], 100% (active). Further, the results for the inhibition in assay [2] and in assay [3] were 23% and 3%, respectively. The result in assay [5], in assay [6], in assay [7] and in assay [8] was inactive.

With `N#Cc1cccc(-c2ccc(C(=O)Nc3ccc4c(c3)CCN(C3CCC3)CC4)cn2)c1`, the growth inhibition in assay [1] is 5%; in assay [4] it was 96% (active). Besides, the inhibition in assay [2] is 26%; in assay [3], -2%. The outcome in assay [5], in assay [6], in assay [7] and in assay [8] was inactive.

Broadly, the inhibition is the change of the read-out against control, counted positive when it falls.
